# Compounds with a hit are over-represented: about 1.3% of the library has one in this group of screens.
# KCNH2 WT inh – inhibitors of human wildtype KCNH2 potassium channel; U2OS, BacMam KCNH2, thallium flux FluxOr; active compounds read low; 340,000 compounds, 0.37% hits; activity change, % at 1.84 µM; AID 720551; Q12809;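 active means maximum activity change below -70%; inconclusive means maximum activity change between -70% and -50%; inactive means maximum activity change above -50%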; further: on the % scale 0 is the no-effect control and ±100 the full control effect
#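 U2OS cells were transduced with wild-type KCNH2 virus (2.03 x 10^8 / mL) for 4 h at room temperature, then cultured overnight at 37 C. Thallium flux was read with FluxOr dye. Rate constants were normalized to DMSO controls.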
# KCNH2 3.1 inh – KCNH2 3.1 (human) potassium channel inhibition | U2OS KCNH2 3.1, thallium flux FluxOr; active compounds read low | activity change, % (tested at about 1.8 µM) | 340,000 compounds, 0.95% hits | AID 720553;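 active means maximum activity change below -70%; inconclusive means maximum activity change from -70% to -50%; inactive means maximum activity change above -50%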;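 further: thallium influx rate constant from kinetic fluorescence after stimulation buffer; on the % scale 0 is the no-effect control and ±100 the full control effect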
#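 Kinetic fluorescence (2 min after stimulation buffer) measures Tl+ influx through KCNH2 3.1 expressed by viral transduction in U2OS cells; the rate constant is normalized against DMSO controls serving as positive and negative references.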
# Rango dissoc inh – prevents RanGTP from dissociating the Rango-importin beta complex; O95149+P62826; Biochemical FRET Rango-importin beta, RanGTP-induced dissociation; Potency, µM (highest dose often 46.1 µM), inactives show at the top dose activity change, negative = inhibition; 340,000 compounds, 0.071% hits; further: potency means the concentration at half of the fitted maximal effect; % of control where 0% means no effect; nearly all actives have a fitted effect of over 45% in size
#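 Rango (0.1 uM)–importin beta (0.25 uM) complex; RanGTP-RCC1 trigger; 45 min RT; CFP/YFP FRET read.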
# Rango-impB inh – prevents formation of the Rango-importin beta complex; Rango CFP/YFP FRET sensor + importin beta, 45 min; Potency, µM (doses to about 92.2 µM), for inactives: at the highest dose inhibition of complex formation; 340,000 compounds, 0.031% hits; Q14974;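 further: potency means the concentration at half of the fitted maximal effect; 0% = DMSO wells and 100% = buffer wells lacking importin beta; nearly all actives have a fitted effect of over 15% in size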
#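 Inhibition scored from the CFP 486 nm/YFP 530 nm FRET ratio 45 min after adding 0.125 microM importin beta to 50 nM Rango biosensor preincubated 5 min with compound (room temperature, PBS with DTT, Tween-20, BSA). No-importin wells as positive control.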
# Active calls of the source: *; ? = inconclusive; . = no result given. Unless noted, the call rests on the fitted dose curve.
SMILES,KCNH2 WT inh,KCNH2 3.1 inh,Rango dissoc inh,Rango-impB inh
O=C(CCC1N=C2c3ccccc3N=C(SCC(=O)NCC3CCCO3)N2C1=O)NCc1ccc(F)cc1 (centres undefined),1.8,-8.5,-1.5%,0.3%
CCN1C(=O)[C@H]2[C@@H](c3ccc(C)cc3)N3C(=O)N(c4cccc(Br)c4)C(=O)[C@@]3(C)[C@H]2C1=O,-11.9,-80.1*,0.1%,2.5%
CCOC(=O)N/N=C\c1ccc(OC(=O)c2ccco2)cc1,-153.6*,-2.5,-2.7%,2.3%
O=C(Cn1[nH]c(=O)c2ccccc2c1=O)NNC(=O)c1ccccc1,-269.8*,18.3,6.9%,3.8%
COc1ccc(NC(=O)CN(C)C(=O)c2cccc(NS(=O)(=O)c3ccc(Br)cc3)c2)cc1,-8.1,-126.6*,-0.1%,3.4%
O=C(Nc1ccc([N+](=O)[O-])cn1)c1cc(-c2cccc(Br)c2)nc2ccccc12,-7.2,-80.7*,-21.8%,1.7%
O=C1C2CC=CCC2C(=O)N1c1nccs1 (centres undefined),-0.2,-7.7,2.1%,5.8%
CN(C/C=C/c1ccccc1)Cc1cccc2ccccc12,14.6,-94.5*,1.4%,0.1%
OCCN1CCN(CC(O)C(F)(F)F)CC1 (centres undefined),-2.9,-8.1,-2.9%,-0.8%
COc1ccc(Cl)cc1NC(=O)CN1CCN(S(=O)(=O)c2ccc(F)cc2)CC1,26.5,-7.8,21.3%,-1.9%
COc1ccc(C[C@H]2CN3C(=NC[C@@H]3C(C)C)N2CCNC(=O)CCC2CCCCC2)cc1,-18.2,15.1,7.0%,-1.5%
Oc1ccccc1CN1CCC(C(O)(c2ccccc2)c2ccccc2)CC1,2.8,-86.0*,6.9%,0.1%
O=C(Nc1ccc(N2CCN(C(=O)c3ccc(Cl)cc3)CC2)cc1)c1cc2ccccc2o1,-117.3*,-111.1*,3.7%,-5.6%
CCC1C(=O)CC(c2ccc([N+](=O)[O-])cc2)NC1c1ccc([N+](=O)[O-])cc1 (centres undefined),-13.7,-79.1*,1.3%,-0.5%
O=C(NCCCNC(=O)c1ccccc1Br)c1ccccc1Br,-3.5,-8.7,-1.3%,-1.5%
CSc1ccc(/C=N/NC(=O)CN2CCN(Cc3ccccc3)CC2)cc1,-1.2,-72.8*,19.1%,4.1%
O=S(Cc1ccc(Br)cc1)Cc1nnc(SCc2ccc(Br)cc2)n1-c1ccccc1 (centres undefined),-16.2,-74.5*,2.7%,1.4%
CC(C)C(=O)c1ccc(O)c(O)c1,1.5,-84.8*,-5.5%,0.2%
CN1CCN(c2ccc(NC(=O)c3sc4ccccc4c3Cl)cc2)CC1,-37.8,-74.4*,-2.1%,1.2%
C=C(CN(C)C)C(=O)c1cc(C)ccc1C,-27.3,-7.4,1.9%,1.7%
CCC(C(=O)OCC(=O)N1CCN(S(=O)(=O)c2ccc(C)cc2C)CC1)c1ccccc1 (centres undefined),-13.1,-21.0,5.2%,1.8%
CC1Cc2ccccc2N1C(=O)CN1C(=O)NC2(CCCCC2)C1=O (centres undefined),-0.3,3.5,10.7%,-1.8%
Fc1ccc(C2CC(c3ccco3)n3ncnc3N2)cc1 (centres undefined),-130.5*,-174.5*,-6.5%,?
OC1CCN(CC(O)C(F)(F)F)CC1 (centres undefined),2.2,-101.9*,3.9%,-2.6%
c1ccc(OCCOCCN2CCc3ccccc3C2)cc1,9.7,-39.8,-9.2%,-2.9%
SMILES,KCNH2 WT inh,KCNH2 3.1 inh,Rango dissoc inh,Rango-impB inh
O=[N+]([O-])c1ccccc1CN1CCN(Cc2ccc3ccccc3c2)CC1,4.5,-80.4*,9.0%,-0.9%
Cc1ccc(CN2CCN(Cc3c(C)nn(-c4ccc(F)cc4)c3C)CC2CCO)o1 (centres undefined),3.7,-6.0,-2.7%,-2.3%
CCOCCCN(CCC#N)S(=O)(=O)c1ccc(S(=O)(=O)N2CCCC2)cc1,-82.4*,-8.1,-15.5%,8.9%
Cc1ccc(C(=O)N2CCN(c3ccc(NC(=O)CSc4ccc(Cl)cc4)cc3)CC2)cc1,-117.7*,-117.7*,-0.3%,0.3%
O=c1oc(/C=C/c2ccc([N+](=O)[O-])s2)nc2ccccc12,-1.2,4.0,9.2µM*,?
CCOC(=O)c1cc(C#N)c(N2CCN(c3ccccn3)CC2)nc1-c1ccccc1,4.1,-94.0*,15.8%,-0.2%

# Assay outcomes: PubChem BioAssay, National Center for Advancing Translational Sciences (NCATS)
